Assay results taken from PubChem BioAssay AID1851 (National Center for Advancing Translational Sciences (NCATS), 2009).
Several values for one entry are separate records, joined by “and”; a condition that tells them apart may be missing. Identical values can stand only once. Out of some 16,000 compounds screened, about 5,700 (36%) were called active. About 24% were inconclusive and are not listed. Some of the results follow. A number with no mark means an inactive call. Calls come from the whole dose curve; as a rule, active = well fitted curve in the direction sought with a large enough effect; inconclusive = small, poorly fitted or top-dose-only effect, or effect the other way; inactive = no such curve, though single readings can be large or run the other way.

These molecules were tested against Cytochrome P450 1A2 (Homo sapiens) (UniProt P05177) (assay: Cytochrome panel assay with activity outcomes). Settings: recombinant CYP, pro-luciferin dealkylation, luminescence, p450-cyp1a2; series mostly up to 57.1 µM; activity, negative = inhibition: at the top concentration.
Cytochrome P450 1A2 (Homo sapiens), sequence (P05177 whole entry, looked up): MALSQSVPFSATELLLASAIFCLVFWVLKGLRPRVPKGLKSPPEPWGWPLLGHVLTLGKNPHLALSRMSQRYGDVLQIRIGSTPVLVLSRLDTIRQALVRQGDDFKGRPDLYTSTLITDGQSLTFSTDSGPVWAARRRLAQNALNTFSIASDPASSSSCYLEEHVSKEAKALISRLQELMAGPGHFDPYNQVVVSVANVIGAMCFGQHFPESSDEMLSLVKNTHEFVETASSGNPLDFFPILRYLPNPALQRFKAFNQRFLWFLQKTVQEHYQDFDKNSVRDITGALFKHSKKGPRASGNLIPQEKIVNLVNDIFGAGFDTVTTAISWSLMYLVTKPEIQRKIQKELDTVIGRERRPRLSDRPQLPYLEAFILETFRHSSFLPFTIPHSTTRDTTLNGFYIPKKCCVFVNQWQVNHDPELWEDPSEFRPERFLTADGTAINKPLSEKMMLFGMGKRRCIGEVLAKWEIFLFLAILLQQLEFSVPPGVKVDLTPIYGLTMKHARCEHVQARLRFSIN
% is set by controls: 0 for no effect and ±100 for the full control effect.

Row | SMILES | activity, negative = inhibition | AC50
1 | CCN1C[C@@]2(COC)CC[C@H](O)[C@@]34[C@@H]2C[C@@H]([C@@H]13)[C@]1(O)C[C@@H](OC)C2C[C@H]4[C@H]1[C@H]2OC(C)=O | -7.59% [at 25.6 µM] | –
2 | CC[C@H](CO)NC(=O)[C@@H]1C=C2c3cccc4c3c(cn4C)C[C@@H]2N(C)C1 | -14.7% | –
3 | c1ccc2c(c1)[I+]c1ccccc1-2 | – | 126 nM (active) and 20 nM (active)
4 | CCCC[N+]1(C)[C@@H]2CC(OC(=O)[C@@H](CO)c3ccccc3)C[C@H]1[C@H]1O[C@H]12 (stereo partly drawn) | 1.42% | –
5 | CCOC(=O)C1Cc2c([nH]c3ccccc23)CN1 (stereo not drawn) | – | 5.01 µM (active)
6 | Cc1cc(OCc2ccc([N+](=O)[O-])cc2)c2c3c(c(=O)oc2c1)CCCC3 | – | 2.24 µM (active)
7 | c1ccc(CCN2CCOCC2)nc1 | -3% [at 2.29 µM] | –
8 | CC(=O)Nc1ccccc1C(=O)OCc1ccc(C(=O)c2ccccc2)cc1 | -26.4% | –
9 | CC(=O)OC1=CC2=CC[C@H]3[C@H]4CCC(=O)[C@@]4(C)CC(=O)[C@]3(S)[C@]2(C)CC1 | -9.43% [at 2.29 µM] | –
10 | ClCCNc1nc2ccc(Cl)cc2[nH]1 | – | 3.55 µM (active)
11 | CC(=O)OCC1=C(C(=O)[O-])N2C(=O)[C@@H](NC(=O)CCC[C@@H](N)C(=O)[O-])[C@@H]2SC1.[Zn+2] | -8.72% | –
12 | O=S(=O)(O)/C(=C\c1ccccc1)c1ccccc1 (tested in a mixture with another compound) | -29% [at 2.29 µM] | –
13 | COc1ccccc1N1CCNCC1 | -0.244% | –
14 | O=P(O)(O)c1ccccc1 (tested in a mixture with another compound) | 7.14% [at 11.4 µM] | –
15 | CC1=C2C(=O)[C@@H]3[C@@H](CC=C4C[C@@H](O)CC[C@@]43C)[C@H]2CC[C@@]12O[C@H]1C[C@H](C)CN[C@H]1[C@@H]2C | -16.8% [at 11.4 µM] | –
16 | CC(C)[C@@]1(NC(=O)[C@@H]2C[C@H]3c4cccc5[nH]cc(c45)C[C@@H]3N(C)C2)O[C@]2(O)[C@H]3CCCN3C(=O)[C@H](Cc3ccccc3)N2C1=O | – | inactive
17 | CC1CN=C(Nc2cccc3ccccc23)S1 (stereo not drawn) | – | 2 µM (active)
18 | O=C(Oc1ccccc1)N1CCC2(CCN(Cc3ccccc3)CC2)CC1 | -8.29% | –
19 | CC(C)[N+](C)(CCC(C(N)=O)(c1ccccc1)c1ccccc1)C(C)C | -8.56% [at 25.6 µM] | –
20 | CN1C(=O)c2ccccc2Sc2ccc(C(=O)N3CCC4(CC3)OCCO4)cc21 | -18.4% | –
21 | O=C(Oc1ccccc1)N1CCC2(CCCN(C(c3ccccc3)c3ccccc3)C2)CC1 | 6.99% | –
22 | CN1[C@@H](C[C@@H](O)c2ccccc2)CCC[C@@H]1C[C@H](O)c1ccccc1 | – | 5.01 µM (active)
23 | C[C@@H]1[C@@H](C)N1C[C@H](O)Cn1ccnc1[N+](=O)[O-] (stereo partly drawn) | -13.2% [at 11.4 µM] | –
24 | O=P(O)(O)C(Cl)(Cl)P(=O)(O)O | -2.79% | –
25 | C[N+](C)(C)CCCCCCCCCC[N+](C)(C)C | -7.81% [at 25.6 µM] | –
26 | CCCCCCCCC(=O)NCc1ccc(O)c(OC)c1 | – | 12.6 µM (active)
27 | Clc1ccc([C@@H]2C[C@H]3CC[C@@H]2N3)cn1 | -20.5% | –

Row | SMILES | activity, negative = inhibition | AC50
28 | CS(=O)(=O)O[C@H]1CN2CCC1CC2 | -18.7% [at 11.4 µM] | –
29 | CC(C)c1ccc(C(O)(C(=O)O)c2ccc(C(C)C)cc2)cc1 | -8.75% [at 11.4 µM] | –
30 | COc1ccc(C(=O)O[C@H]2CC[C@@]3(C)[C@H]4CC[C@H]5[C@]3(C[C@]3(O)[C@H]6CN7C[C@H](C)CC[C@H]7[C@](C)(O)[C@]6(O)[C@H](O)C[C@]53O)O[C@]24O)cc1OC | -20.9% [at 2.29 µM] | –
31 | CC(C)CN1CC2(CCN(C(=O)Oc3ccccc3)CC2)C1 | -1.37% | –
32 | C[C@]12CC[C@H]3c4ccc(O)cc4CC[C@@H]3[C@H]1CC[C@@H]2OP(=O)(O)O | -11.2% [at 2.29 µM] | –
33 | c1ccc2c(N3CCNCC3)cccc2c1 | – | 10 µM (active)
34 | CCN1CCN(S(=O)(=O)c2ccc(Cl)nc2)CC1 | 9.49% | –
35 | C#CCN(C)[C@H](C)Cc1ccccc1 | – | 12.6 µM (active)
36 | Cc1o[nH]c(=O)c1C[C@H](N)C(=O)O | -5.8% | –
37 | COc1ccc2c(c1OC)C(=O)O[C@H]2[C@H]1c2cc3c(cc2CCN1C)OCO3 | -13.2% [at 25.6 µM] | –
38 | CS(=N)(=O)CC[C@H](N)P(=O)(O)O (stereo partly drawn) | -13.9% [at 11.4 µM] | –
39 | CCCCn1c(O)c(C=NCCN2CCCCC2)c(=O)[nH]c1=O | – | inactive
40 | c1csc(CN2CC3(CCNCC3)C2)n1 | 12.5% | –
41 | COC(=O)Nc1nc2ccc(Sc3ccccc3)cc2[nH]1 | – | 0.794 µM (active)
42 | Cc1cc[c]([Sb]2[O][C@H]([C@H](O)[C@H](O)C(=O)O)[C@@H](CO)[O]2)cc1 | -11.9% [at 11.4 µM] | –
43 | CCC1=C(C[C@H]2NCCc3ccccc32)C[C@@H]2c3cc(OC)c(OC)cc3CCN2C1 | -7.08% [at 11.4 µM] | –
44 | CC(=Nc1c(C)n(C)n(-c2ccccc2)c1=O)c1c(O)n(Cc2ccccc2)c(=O)[nH]c1=O | -6.48% | –
45 | C[N+]1(C)CCc2cc3c(cc2[C@@H]1[C@@H]1OC(=O)c2c1ccc1c2OCO1)OCO3 | -11.3% | –
46 | CCCC[N+]12CCC(CC1)C(C(=O)c1cccs1)C2 (stereo not drawn) | 1.98% | –
47 | O=C(O)/C=C(\CC(=O)O)C(=O)O | -6.78% [at 11.4 µM] | –
48 | O=C(Nc1cccc(C(F)(F)F)c1)c1cccn(Cc2ccc3c(c2)OC(F)(F)O3)c1=O | – | 3.16 µM (active)
49 | CCN1CCN(Cc2cc(OC)c(OC)cc2[N+](=O)[O-])CC1 | -23.6% | –
50 | COC(=O)[C@H]1C(=O)c2ccccc2O[C@@](C(=O)OC)(c2ccccc2)[C@@H]1c1ccccc1 | 6.39% [at 11.4 µM] | –
51 | COc1ccc(NC(=O)N2CC[C@@]3(CCCN(C(=O)Oc4ccccc4)C3)C2)cc1 | – | inactive
52 | CC1=NN(c2ccc(S(=O)(=O)O)cc2C)C(=[OH+])[C@H]1N=Nc1cc(S(=O)(=O)O)ccc1C(=O)O.O.[Cr] | -12.7% [at 11.4 µM] | –
53 | Cc1ccc2cc3cc(C(=O)N4CCC5(CC4)OCCO5)oc3nc2c1 | – | 2.51 µM (active)
